Data taken from PubChem BioAssay (Tox21).
“And” between values parts separate entries of the source, which are not always exact repeats. Equal values may be shown once. Records with an inconclusive call do not appear. A call without a number means that no potency is given here. The source holds several records for some structures; these can differ, active in one and inactive in another. The source made the active and inactive calls. Unless noted, calls follow the shape of the dose curve; as a rule, active = well fitted curve in the direction sought with a large enough effect in the repeat runs; inconclusive = weak or mixed curves; inactive = no such curve, though single readings can be large; an effect the other way counts as inactive or inconclusive.

Experiments:
[1] = biological target: Progesterone receptor (Homo sapiens) (UniProt P06401); test: qHTS assay to identify small molecule agonists of the progesterone receptor (PR) signaling pathway (AID 1346784; calls by dose curve; also: nearly all actives have a fitted effect of over 30% in size)
Sequence of Progesterone receptor (Homo sapiens) (P06401 whole entry, looked up): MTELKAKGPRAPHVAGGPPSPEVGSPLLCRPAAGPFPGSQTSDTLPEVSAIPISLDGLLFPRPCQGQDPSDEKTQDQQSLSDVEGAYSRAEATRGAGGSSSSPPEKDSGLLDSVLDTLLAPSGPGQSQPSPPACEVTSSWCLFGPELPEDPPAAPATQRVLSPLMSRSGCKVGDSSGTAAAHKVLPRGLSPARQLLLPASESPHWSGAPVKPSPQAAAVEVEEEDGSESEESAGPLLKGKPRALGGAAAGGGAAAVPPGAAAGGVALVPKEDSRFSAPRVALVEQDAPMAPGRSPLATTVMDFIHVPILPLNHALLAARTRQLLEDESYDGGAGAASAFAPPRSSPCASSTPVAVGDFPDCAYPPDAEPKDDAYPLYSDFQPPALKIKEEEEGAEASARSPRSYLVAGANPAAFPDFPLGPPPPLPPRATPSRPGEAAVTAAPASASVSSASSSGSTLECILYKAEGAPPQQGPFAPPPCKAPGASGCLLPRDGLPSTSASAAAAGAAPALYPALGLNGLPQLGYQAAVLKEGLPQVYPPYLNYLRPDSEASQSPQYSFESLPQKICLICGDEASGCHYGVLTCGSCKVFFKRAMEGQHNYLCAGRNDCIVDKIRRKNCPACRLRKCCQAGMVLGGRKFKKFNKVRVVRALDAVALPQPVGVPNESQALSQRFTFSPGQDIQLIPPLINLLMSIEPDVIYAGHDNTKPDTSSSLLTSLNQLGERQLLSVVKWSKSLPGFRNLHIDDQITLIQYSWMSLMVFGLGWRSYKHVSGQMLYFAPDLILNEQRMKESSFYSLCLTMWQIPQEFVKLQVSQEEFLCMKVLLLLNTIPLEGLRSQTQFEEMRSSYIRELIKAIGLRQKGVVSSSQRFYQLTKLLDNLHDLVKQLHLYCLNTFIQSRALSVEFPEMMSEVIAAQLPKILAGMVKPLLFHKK
Procedure, shortened: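 Reporter assay, GripTite PR-UAS-bla HEK 293T cells: 16 hr exposure to DMSO-dissolved compounds at 37C, 5% CO2, in steroid-depleted (2% charcoal-stripped FBS) medium; beta-lactamase measured by FRET fluorescence.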

[2] = biological target: Progesterone receptor (Homo sapiens) (UniProt P06401); test: qHTS assay to identify small molecule antagonists of the progesterone receptor (PR) signaling pathway (AID 1346795; active = well fitted inhibition curve with a large enough effect in the signal ratio in the repeat runs, not every such curve was filed as active; the % refers to the signal ratio; also: potency is read from the fitted curve at half-maximal effect)
Procedure, shortened: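 Stimulus R5020 at 1 nM final; cells HEK293T PR-UAS-bla; medium with 2% charcoal-stripped FBS; compound exposure 16 hr at 37C, 5% CO2; detection by FRET beta-lactamase substrate, 2 hr, room temperature.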

[3] = qHTS assay to identify small molecule agonists of the progesterone receptor (PR) signaling pathway - cell viability counter screen (AID 1346799; calls by dose curve; also: nearly all actives have a fitted effect of over 45% in size; also: potency is read from the fitted curve at half-maximal effect)
Procedure, shortened: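 Multiplexed viability read: CellTiter-Glo luminescence, 30 min RT, following LiveBLAzer FRET measurement on PR-UAS-bla HEK293T cells exposed to compounds 16 hr.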

[4] = qHTS assay to identify small molecule agonists of the TGF-beta/Smad signaling pathway - cell viability counter screen (AID 1346829); also: nearly all actives have a fitted effect of over 45% in size; also: potency is read from the fitted curve at half-maximal effect
Procedure, shortened: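 Luminescence from CellTiter-Glo, read after a 30 min room-temperature incubation, gives cell viability of SBE-bla HEK 293T cells treated 5 hr with compounds at 37 C.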

[5] = qHTS assay to identify small molecule agonists of the TGF-beta/Smad signaling pathway (AID 1346859; active = well fitted activation curve with a large enough effect in the signal ratio in the repeat runs, not every such curve was filed as active; the % refers to the signal ratio; also: potency is read from the fitted curve at half-maximal effect; as to activation: series mostly up to about 77 µM)
Procedure, shortened: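 Screening used HEK 293T SBE-bla cells at 4,000/well. Test agents: 5 hr, 37 C. Detection: FRET substrate, 2 hr RT, then excitation 405 nm with emissions at 460 and 530 nm.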

[6] = biological target: Thyrotropin-releasing hormone receptor (Homo sapiens) (UniProt P34981); test: qHTS assay to identify small molecule antagonists of the thyrotropin-releasing hormone receptor (TRHR) signaling pathway (AID 1346877; active = well fitted inhibition curve with a large enough effect in the repeat runs, not every such curve was filed as active; also: series mostly up to about 51 µM)
Sequence of Thyrotropin-releasing hormone receptor (Homo sapiens) (P34981 whole entry, looked up): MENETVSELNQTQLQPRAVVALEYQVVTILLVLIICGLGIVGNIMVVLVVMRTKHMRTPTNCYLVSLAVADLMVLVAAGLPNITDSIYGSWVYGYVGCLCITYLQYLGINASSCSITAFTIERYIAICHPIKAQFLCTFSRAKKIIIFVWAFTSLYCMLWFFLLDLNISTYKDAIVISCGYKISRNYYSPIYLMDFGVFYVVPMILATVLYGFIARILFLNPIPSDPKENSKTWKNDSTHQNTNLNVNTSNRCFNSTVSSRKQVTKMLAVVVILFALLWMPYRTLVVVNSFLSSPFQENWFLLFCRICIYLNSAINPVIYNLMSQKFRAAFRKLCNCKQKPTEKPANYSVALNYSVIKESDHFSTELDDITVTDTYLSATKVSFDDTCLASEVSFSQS
Procedure, shortened: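 Antagonist mode: after a 5 min room-temperature compound exposure, cells were stimulated with 1 nM (final) TRH. Dye-loaded TRHR-HEK293 cells were used, and calcium-dependent fluorescence was followed for 3 min, with 15-point titrations run in triplicate.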

[7] = biological target: Thyrotropin-releasing hormone receptor (Homo sapiens) (UniProt P34981); test: qHTS assay to identify small molecule agonists of the thyrotropin-releasing hormone receptor (TRHR) signaling pathway (AID 1346891; calls by dose curve; also: series mostly up to about 58 µM)
Procedure, shortened: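 Readout was intracellular calcium fluorescence in TRHR-Hek293 cells. Cells were incubated 18 h, dye-loaded 2 h at 37 °C, and treated with compound in agonist mode.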

[8] = Human pregnane X receptor (PXR) small molecule agonists, qHTS cell viability counter screen (AID 1346977); also: nearly all actives have a fitted effect of over 50% in size; also: potency is read from the fitted curve at half-maximal effect
Procedure, shortened: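 In each well, the PXR reporter HepG2 line was checked for viability: CellTiter-Fluor reagent added 23hr post-dosing, fluorescence read after 1hr incubation at 37C.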

[9] = qHTS assay to identify small molecule antagonists of the TGF-beta/Smad signaling pathway - cell viability counter screen (AID 1346824); also: nearly all actives have a fitted effect of over 50% in size
Procedure, shortened: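 Cytotoxicity counter-screen run in the same wells as the beta-lactamase Smad reporter read: CellTiter-Glo luminescence after 30 min at room temperature. HEK 293T SBE-bla cells had 5 hr compound exposure at 37 C with TGF-beta1 (0.25 ng/mL stock).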

[10] = qHTS assay to identify small molecule antagonists of the progesterone receptor (PR) signaling pathway - cell viability counter screen (AID 1346798); also: series mostly up to about 92 µM; nearly all actives have a fitted effect of over 50% in size
Procedure, shortened: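 In the same plates used for the beta-lactamase readout, cell viability of compound- and R5020-treated PR-UAS-bla HEK293T cells (16 hr, 37C) was assessed by CellTiter-Glo luminescence.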

Compound | Potency [1] | Potency [2] | Potency [3] | Potency [4] | Potency [5] | Potency [6] | outcome [7] | Potency [8] | Potency [9] | Potency [10]
Cc1ccc(C)c(S(=O)(=O)O)c1 | inactive | inactive | inactive | inactive | inactive | inactive | inactive | inactive | – | –
CCc1cccc(O)c1 | inactive | – | inactive | inactive | inactive | inactive | inactive | – | inactive | –
Cc1cc(C)cc(O)c1 | inactive | – | inactive | inactive | inactive | inactive | inactive | 6.31 µM (active) and inactive | – | –
CC(C)(CO)CO | inactive | – | inactive | inactive | inactive | inactive | inactive | inactive | inactive | –
CCCCCNCCCCC | – | inactive | inactive | inactive | inactive | inactive | inactive | inactive | inactive | inactive
C=C(C)CC(C)(C)C | – | inactive | inactive | inactive | inactive | inactive | inactive | inactive | inactive | inactive
c1cnc2c(c1)ccc1cccnc12 | inactive | – | – | inactive | inactive | – | – | – | inactive | –
CCCCCCCCO | inactive | – | inactive | – | inactive | – | – | – | – | inactive
OC[C@H]1O[C@@H](Oc2ccc(O)cc2)[C@H](O)[C@@H](O)[C@@H]1O | inactive | – | inactive | – | inactive | inactive | inactive | – | inactive | –
CO[Si](CCCNCCN)(OC)OC | inactive | – | inactive | 31.4 µM (active) and inactive | inactive | inactive | inactive | 31.6 µM (active) and inactive | – | inactive
COc1c(Cl)ccc(Cl)c1C(=O)O | inactive | inactive | inactive | – | inactive | inactive | inactive | inactive | inactive | –
O=C(c1ccccc1)c1ccc(O)c(O)c1O | inactive | – | inactive | inactive | inactive | inactive | inactive | – | – | –
CCc1cccc(CC)c1N | inactive | – | inactive | inactive | inactive | – | – | inactive | – | inactive
CC1=CC(=O)CC(C)(C)C1 | inactive | – | 19.9 µM (active) | – | inactive | inactive | inactive | – | – | –
C=CC(=O)NCOCCCC | inactive | – | inactive | inactive | inactive | inactive | inactive | – | inactive | –
Clc1cccc(Cl)c1NC1=NCCN1 | inactive | – | inactive | – | inactive | – | – | – | – | inactive
NC(N)=S | inactive | – | inactive | inactive | inactive | inactive | inactive | inactive | – | inactive
OCCOCCOCCOCCOCCO | inactive | inactive | inactive | – | inactive | inactive | inactive | inactive | inactive | –
CCN(CC)CCNC(=O)c1ccc(N)cc1 | inactive | – | inactive | – | inactive | – | – | inactive | – | –
Cc1ccncc1 | inactive | inactive | inactive | – | inactive | inactive | inactive | – | – | –
Cc1nnc(NS(=O)(=O)c2ccc(N)cc2)s1 | inactive | – | inactive | inactive | inactive | – | – | inactive | – | –

Compound | Potency [1] | Potency [2] | Potency [3] | Potency [4] | Potency [5] | Potency [6] | outcome [7] | Potency [8] | Potency [9] | Potency [10]
NC(=O)c1ncn([C@@H]2O[C@H](CO)[C@@H](O)[C@H]2O)n1 | inactive | – | – | inactive | inactive | inactive | inactive | inactive | – | –
NCCNCCNCCN | inactive | – | inactive | – | inactive | inactive | inactive | inactive | inactive | inactive
CC(=O)OCc1ccc2c(c1)OCO2 | inactive | – | inactive | inactive | inactive | inactive | inactive | inactive | inactive | –
Cc1cc(CC(=O)O)n(C)c1C(=O)c1ccc(Cl)cc1 | inactive | – | inactive | inactive | – | inactive | inactive | inactive | inactive | –
CC(=O)C(C)C | – | inactive | inactive | inactive | inactive | inactive | inactive | – | – | –
Cc1ccccc1Cl | – | – | inactive | inactive | inactive | – | – | – | inactive | –
OCC(CO)(CO)CO | – | – | inactive | inactive | inactive | inactive | inactive | inactive | – | inactive
O=c1n(CCCN2CCN(c3cccc(Cl)c3)CC2)nc2ccccn12 | – | inactive | inactive | – | inactive | – | – | inactive | – | inactive
CC(O)CNCC(C)O (stereo not drawn) | – | inactive | inactive | inactive | inactive | – | – | inactive | inactive | inactive
CCCCCCCCCCCC(=O)N(C)CC(=O)O | – | – | inactive | inactive | inactive | – | – | – | inactive | –
Nc1cccc(C(F)(F)F)c1 | – | inactive | inactive | inactive | inactive | inactive | inactive | inactive | inactive | –
Cc1ccc([N+](=O)[O-])cc1N | – | inactive | inactive | inactive | inactive | inactive | inactive | – | – | inactive
Oc1ccc(Cc2ccccc2O)cc1 | – | 43.8 µM (active) and 48.6 µM (active) | inactive | – | inactive | inactive | inactive | inactive | inactive | –
CCCCCCCCCCCCCC(=O)O | – | inactive | inactive | inactive | inactive | inactive | inactive | – | – | inactive
CN=C(NC#N)NCCSCc1nc[nH]c1C | – | – | inactive | inactive | inactive | inactive | inactive | inactive | – | inactive
CCCCC(CC)COC(=O)c1ccc(C(=O)OCC(CC)CCCC)cc1 (stereo not drawn) | – | inactive | inactive | inactive | inactive | inactive | inactive | – | – | –
Cc1ncc(CO)c(CO)c1O | – | – | inactive | – | inactive | inactive | inactive | inactive | – | inactive
O=Cc1ccc(CO)o1 | – | inactive | inactive | inactive | inactive | inactive | inactive | inactive | inactive | –
COc1ccc(N)c(OC)c1 | – | – | inactive | inactive | inactive | – | – | inactive | inactive | inactive
CC(=O)OC/C=C(\C)CCC=C(C)C | – | – | – | – | inactive | – | – | – | inactive | inactive
O=C1OC(=O)c2c(Cl)c(Cl)c(Cl)c(Cl)c21 | – | – | inactive | inactive | inactive | inactive | inactive | inactive | inactive | inactive

Compound | Potency [1] | Potency [2] | Potency [3] | Potency [4] | Potency [5] | Potency [6] | outcome [7] | Potency [8] | Potency [9] | Potency [10]
C1CCCNCC1 | – | inactive | inactive | – | inactive | inactive | inactive | inactive | inactive | inactive
CCCCCCCCC(=O)O | – | – | inactive | – | inactive | inactive | inactive | inactive | – | –
CC/C=C(\C(=O)N[C@@H]1C(=O)N2C(C(=O)OCOC(=O)C(C)(C)C)=C(COC(N)=O)CS[C@H]12)c1csc(N)n1 | – | – | inactive | inactive | inactive | inactive | inactive | inactive | – | –
Nc1nc(N)c2nc(-c3ccccc3)c(N)nc2n1 | – | – | inactive | inactive | 22.1 µM (active) and 19 µM (active) | inactive | inactive | inactive | inactive | –
CC(=O)CC(=O)N(C)C | – | inactive | inactive | – | inactive | inactive | inactive | – | inactive | inactive
C[n+]1ccn(CCO)c1 | – | – | inactive | – | inactive | inactive | inactive | inactive | inactive | –
C[Si](C)(C)N[Si](C)(C)C | – | – | inactive | inactive | inactive | – | – | inactive | inactive | inactive
CC(=O)OC(C)(C)C1CC=C(C)CC1 (stereo not drawn) | – | – | inactive | inactive | inactive | inactive | inactive | – | inactive | inactive
CCCOC(=O)NCCCN(C)C | – | – | inactive | – | inactive | – | – | inactive | inactive | inactive
CC/C(C)=N/O | – | inactive | inactive | – | inactive | inactive | inactive | – | inactive | –
NC(=O)NC(N)=O | – | inactive | inactive | – | inactive | inactive | inactive | inactive | inactive | –
Brc1ccc(Oc2ccc(Br)cc2)cc1 | – | inactive | inactive | inactive | inactive | inactive | inactive | – | – | inactive
CCCOCC(C)O (stereo not drawn) | – | – | inactive | – | inactive | inactive | inactive | inactive | inactive | inactive
COC(=O)/C=C\C(=O)OC | – | – | inactive | inactive | inactive | inactive | inactive | – | inactive | inactive
CC[N+](CC)(CC(=O)Nc1c(C)cccc1C)Cc1ccccc1 | – | inactive | inactive | – | inactive | – | – | inactive | inactive | inactive
COc1ccc([C@@H]2CC(=O)c3c(O)cc(O[C@@H]4O[C@H](CO[C@@H]5O[C@@H](C)[C@H](O)[C@@H](O)[C@H]5O)[C@@H](O)[C@H](O)[C@H]4O)cc3O2)cc1OC | – | inactive | inactive | inactive | inactive | inactive | inactive | inactive | – | –
O=C1O[C@H]([C@H](O)CO)C(O)=C1O | – | – | inactive | – | inactive | – | – | inactive | – | inactive
C=C(CC(=O)O)C(=O)O | – | – | inactive | – | inactive | inactive | inactive | – | inactive | –
CC(C=O)Cc1ccc(C(C)(C)C)cc1 (stereo not drawn) | – | – | inactive | inactive | inactive | inactive | inactive | inactive | inactive | inactive
CC(C)c1ccc(C(C)C)cc1 | – | inactive | inactive | – | inactive | inactive | inactive | – | inactive | inactive
CCCCCC(C)=O | – | – | inactive and 61.1 µM (active) | inactive | inactive | inactive | inactive | inactive and 61.1 µM (active) | inactive | inactive
